{"source": "paper PMC12431657", "about": "“Discovery and mechanistic insights of dibenzoylmethane as a broad spectrum inhibitor of coronavirus” (PLOS Pathogens, 2025)", "tested_on": "HCoV-OC43", "parameters": "species or system RD; HTS, protection from HCoV-OC43 induced cell death, luminescent cell viability (CellCounting-Lite 2.0), inhibition rate", "conditions": "10 µM, inhibitor", "note": "Where two headings read alike, the source gives them in different places. In all, about 3,300 compounds went through this assay and about 60 (2%) showed an effect of 50% or more. The sample holds strong results, similar compounds and a random draw of the others, so the mix is not that of the screen."}
{"smiles": "CCC(=O)O[C@H]1[C@H](O[C@@H]2[C@@H](C)[C@H](O[C@H]3C[C@@](C)(OC)[C@@H](O)[C@H](C)O3)[C@@H](C)C(=O)O[C@H](CC)[C@@](C)(O)[C@H](O)[C@@H](C)C(=O)[C@H](C)C[C@@]2(C)O)O[C@H](C)C[C@@H]1N(C)C", "note": "[Erythromycin estolate, erythromycin estolate]", "values": [{"measurement": "OC43 Inhibition rate", "setting": "24 h post infection, 1 h compound pre-incubation", "result": 99.7, "unit": "%"}]}
{"smiles": "O=C1C([C@@H]2O[C@H](CO)[C@@H](O)[C@H](O)[C@H]2O)=C(O)/C(=C(O)/C=C/c2ccc(O)cc2)C(=O)C1(O)[C@@H]1O[C@H](CO)[C@@H](O)[C@H](O)[C@H]1O", "note": "(stereo partly drawn) [Hydroxysafflor yellow A]", "values": [{"measurement": "OC43 Inhibition rate", "setting": "24 h", "result": 0.2, "unit": "%"}]}
{"smiles": "C[C@@H]1CC[C@@]2(NC1)O[C@H]1C[C@H]3[C@@H]4CC=C5C[C@@H](O[C@@H]6O[C@H](CO)[C@@H](O[C@@H]7O[C@@H](C)[C@H](O)[C@@H](O)[C@H]7O)[C@H](O)[C@H]6O)CC[C@]5(C)[C@H]4CC[C@]3(C)[C@H]1[C@@H]2C", "note": "[Khasianine]", "values": [{"measurement": "OC43 Inhibition rate", "setting": "24 h", "result": 67.5, "unit": "%"}]}
{"smiles": "C[C@H]1CCCC(=O)CCC/C=C/c2cc(O)cc(O)c2C(=O)O1", "note": "[Zearalenone]", "values": [{"measurement": "OC43 Inhibition rate", "setting": "24 h", "result": 56.4, "unit": "%"}]}
{"smiles": "C[C@@H]1CC[C@@]2(OC1)O[C@H]1C[C@H]3[C@@H]4CC=C5C[C@@H](O[C@@H]6O[C@H](CO)[C@@H](O[C@@H]7O[C@@H](C)[C@H](O[C@@H]8O[C@@H](C)[C@H](O)[C@@H](O)[C@H]8O)[C@@H](O)[C@H]7O)[C@H](O)[C@H]6O[C@@H]6O[C@@H](C)[C@H](O)[C@@H](O)[C@H]6O)CC[C@]5(C)[C@H]4CC[C@]3(C)[C@H]1[C@@H]2C", "note": "[Formosanin C]", "values": [{"measurement": "OC43 Inhibition rate", "setting": "24 h", "result": 5.5}]}
{"smiles": "COc1cc([C@@H]2c3cc4c(cc3C(=O)[C@H]3COC(=O)[C@H]23)OCO4)cc(OC)c1OC", "note": "[Podophyllotoxone]", "values": [{"measurement": "OC43 Inhibition rate", "setting": "24 h", "result": 4.4, "unit": "%"}]}
{"smiles": "Oc1c(Br)cccc1Br", "note": "[2,6-Dibromophenol]", "values": [{"measurement": "OC43 Inhibition rate", "setting": "24 h", "result": 1.1, "unit": "%"}]}
{"smiles": "C[C@H]1CCC[C@@H](O)CCCCCc2cc(O)cc(O)c2C(=O)O1", "note": "[Beta-Zearalanol]", "values": [{"measurement": "OC43 Inhibition rate", "setting": "24 h", "result": 0, "unit": "%"}]}
{"smiles": "C=C(C)[C@@H]1[C@H]2OC(=O)[C@@H]1[C@]1(O)C[C@H]3O[C@]34C(=O)O[C@H]2[C@]14C", "note": "[Picrotoxinin]", "values": [{"measurement": "OC43 Inhibition rate", "setting": "24 h", "result": 0.5, "unit": "%"}]}
{"smiles": "CC(C)=CCC[C@H](C(=O)O)[C@H]1CC[C@]2(C)C3=C(CC[C@@]12C)[C@@]1(C)CCC(=O)C(C)(C)[C@H]1CC3", "note": "[β-Elemonic acid]", "values": [{"measurement": "OC43 Inhibition rate", "setting": "24 h", "result": -1.4, "unit": "%"}]}
{"smiles": "CC1(C)OC1COc1c2occc2cc2ccc(=O)oc12", "note": "(stereo not drawn) [Oxyimperatorin]", "values": [{"measurement": "OC43 Inhibition rate", "setting": "24 h", "result": 2.8, "unit": "%"}]}
{"smiles": "COc1cc2ccc(=O)oc2c2ccoc12", "note": "[Sphondin]", "values": [{"measurement": "OC43 Inhibition rate", "setting": "24 h", "result": 0.1, "unit": "%"}]}
{"smiles": "Cc1ccc(C=O)cc1", "note": "[p-Tolualdehyde]", "values": [{"measurement": "OC43 Inhibition rate", "setting": "24 h", "result": -0.1}]}
{"smiles": "O=C1C=CC[C@@H]2[C@H]3CCC[N+]4([O-])CCC[C@@H](CN12)[C@@H]34", "note": "(stereo partly drawn) [Oxysophocarpine]", "values": [{"measurement": "OC43 Inhibition rate", "setting": "24 h", "result": -0.3, "unit": "%"}]}
{"smiles": "Cc1c([C@H](C)[C@@H]2NC[C@@H](C)C[C@H]2O)ccc2c1C[C@H]1[C@H]2CC=C2C[C@@H](O[C@@H]3O[C@H](CO)[C@@H](O)[C@H](O)[C@H]3O)CC[C@@]21C", "note": "[Veratrosine]", "values": [{"measurement": "OC43 Inhibition rate", "setting": "24 h", "result": 5.4, "unit": "%"}]}
